DT40 TDP1 no CPT: qHTS for Inhibitors of human tyrosyl-DNA phosphodiesterase 1 (TDP1): qHTS in cells in absence of CPT; AID 686978, 2013; DT40 Tdp1-/- hTDP1 cells, no CPT, ATP luminescence, 48 h; 420,000 compounds, 15% hits; Potency, µM (highest dose often 46.2 µM), without a hit: at the highest dose activity change, negative = growth inhibition, usual class: inhibitors; also: potency is read from the fitted curve at half-maximal effect; nearly all actives have a fitted effect of over 55% in size
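Camptothecin absent (DMSO only). Human TDP1-complemented DT40 knockout cells, 400 cells/well, 37 °C for minimum 48 hr; ATP measured via CellTiter-Glo, 30 min dark incubation, luminescence.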
DT40 TDP1 CPT: qHTS for Inhibitors of human tyrosyl-DNA phosphodiesterase 1 (TDP1): qHTS in cells in presence of CPT; 420,000 compounds, 12% hits; Potency, µM (highest dose often 46.2 µM), inactives show at the highest dose activity change, negative = growth inhibition, most hits filed as inhibitors; chicken DT40 Tdp1-/-;hTDP1 cells + 20 nM CPT, ATP luminescence, 48 h; also: potency is read from the fitted curve at half-maximal effect; nearly all actives have a fitted effect of over 55% in size
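Chicken DT40 Tdp1-/- cells stably complemented with human TDP1 were seeded at 400 cells/well in medium containing 20 nM camptothecin, exposed to pin-transferred compounds, and grown at 37 °C for at least 48 hr. Viability was read as ATP luminescence.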
Gal4-VP16 FLuc: VP16 counterscreen qHTS for inhibitors of ROR gamma transcriptional activity; 310,000 compounds, 3.5% hits; Potency, µM (doses to about 53.6 µM), without a hit: top-dose activity, negative = inhibition, most hits filed as inhibitors; Drosophila S2 Gal4-VP16 UAS-luciferase, luminescence, 20 h; AID 2546, 2010;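 also: Gal4-VP16 expression switched on by copper sulfate through the metallothionein promoter; potency is read from the fitted curve at half-maximal effect; nearly all actives have a fitted effect of over 50% in size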
IL1B secr inh: qHTS for Inhibitors of Inflammasome Signaling: IL-1-beta AlphaLISA Primary Screen | THP-1 LPS/ATP IL-1B secretion, AlphaLISA, 16 h; hits give low values | activity change, % at 57.5 µM | 360,000 compounds, 4.7% hits; in the data active = activity change below about -50%; inconclusive = mostly about -30% to -49%
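THP-1 cells pretreated 1 hr with compounds (up to 57.5 uM final), then stimulated with LPS (250 ng/mL final) plus ATP (1.25 mM final); secreted IL-1B measured by AlphaLISA after 16 hr, decreased signal indicating inhibition.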
ELG1 DNA repair: qHTS screen for small molecules that inhibit ELG1-dependent DNA repair in human embryonic kidney (HEK293T) cells expressing luciferase-tagged ELG1; HEK293T ELG1-luciferase reporter, luminescence, 16 h; DNA damage induced by 5-fluorouridine; Potency, µM (highest dose often 46.1 µM), inactives show at the top dose activity change, negative = inhibition, usual class: inhibitors; 330,000 compounds, 2.3% hits; AID 504467, 2011; also: potency is read from the fitted curve at half-maximal effect; nearly all actives have a fitted effect of over 55% in size
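Overnight (16 hr) co-exposure of 2,000 cells/well to 5-fluorouridine and compound at 37 °C preceded detection. Luciferase was quantified via ONE-Glo luminescence; loss of signal denotes inhibition.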
RORgamma inh: qHTS for inhibitors of ROR gamma transcriptional activity. 310,000 compounds, 5.4% hits. Potency, µM (doses to about 53.6 µM), without a hit: at the top dose activity change, negative = inhibition, usual class: inhibitors. Nuclear receptor ROR-gamma (Mus musculus), P51450. Drosophila S2 Gal4-RORgamma UAS-luciferase reporter, 20 h; also: potency is read from the fitted curve at half-maximal effect; nearly all actives have a fitted effect of over 60% in size
Target sequence (P51450 whole entry, looked up, the tested form may be a part): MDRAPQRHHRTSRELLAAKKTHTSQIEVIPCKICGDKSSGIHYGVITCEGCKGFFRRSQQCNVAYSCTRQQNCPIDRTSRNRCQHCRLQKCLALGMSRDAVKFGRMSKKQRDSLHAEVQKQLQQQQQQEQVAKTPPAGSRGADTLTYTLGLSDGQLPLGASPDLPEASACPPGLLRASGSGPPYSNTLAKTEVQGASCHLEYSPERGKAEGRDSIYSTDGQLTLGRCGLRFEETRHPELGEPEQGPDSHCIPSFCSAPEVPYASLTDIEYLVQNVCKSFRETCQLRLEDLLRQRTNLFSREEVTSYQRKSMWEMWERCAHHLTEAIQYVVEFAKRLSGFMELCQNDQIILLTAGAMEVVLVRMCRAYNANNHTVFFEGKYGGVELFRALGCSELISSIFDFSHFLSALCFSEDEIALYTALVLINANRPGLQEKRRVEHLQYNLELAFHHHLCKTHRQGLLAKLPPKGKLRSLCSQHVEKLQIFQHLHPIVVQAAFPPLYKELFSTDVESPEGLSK
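Read-out: Photinus luciferase luminescence; inhibitors lower reporter signal. Insect Schneider cells with Gal4-ROR gamma fusion under metallothionein promoter, UAS reporter; 700 uM final copper sulfate induction, 20 hr, ambient temperature.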
Numbers without * were called inactive; ? = inconclusive; . = no result given; [ ] = dose if it differs, or a comment. A selection: hits, their analogues and other compounds. The true share with any hit is near 21%. Unless noted, calls follow the shape of the dose curve; as a rule, active = well fitted curve in the direction sought with a large enough effect; inconclusive = small, poorly fitted or top-dose-only effect, or another doubt; inactive = no such curve, though single readings can be large; an effect the other way counts as inactive or inconclusive. % is scaled to controls: 0 for no effect and ±100 for the full control effect.

SMILES	DT40 TDP1 no CPT	DT40 TDP1 CPT	Gal4-VP16 FLuc	IL1B secr inh	ELG1 DNA repair	RORgamma inh
O=C(CSc1nc2ccccc2s1)N/N=C/c1cc([N+](=O)[O-])ccc1O	?	?	?	82	-7%	5µM*
NNC(=O)c1cc(-c2ccc(N)cc2)nc2ccc(Br)cc12	15µM*	?	?	-20	?	10µM*
O=C(NCc1ccco1)c1ccc(Cl)cc1[N+](=O)[O-]	-18%	-4%	-11%	-12	12%	20%
Cc1cc(C)c2nc(C)cc(Nc3ccc(C(=O)N4CCOCC4)cc3)c2c1	-23%	5%	-9%	-65*	3%	-17%
COc1cc2c(-c3ccccc3)c(C)oc2cc1/C=N/NC(N)=S	?	?	.	14	.	.
CCOC(=O)N1CC=C2C(C#N)=C(N)C(C#N)(C#N)[C@H](c3ccc(OCC)c(OCC)c3)[C@H]2C1	-28%	?	-2%	-14	?	15%
O=C(CCn1c2c(c3ccccc31)CCCC2)NNC(=O)c1ccc([N+](=O)[O-])cc1	12µM*	21µM*	-4%	-2	?	72%
COc1ccc(NC(=O)N(Cc2nnc3n2CCCCC3)c2ccc(OC)c(Cl)c2)cc1	-2%	1%	.	.	.	.
O=C(COc1ccccc1-c1nc(-c2ccccc2)no1)Nc1ccccc1[N+](=O)[O-]	-5%	9%	.	.	.	.
COC(=O)c1cc(=O)nc(NN=Cc2ccc(OC)cc2)s1	-20%	-18%	.	18	.	.
Cc1cccc(N2CCN(C(=O)CCC(=O)N3CC(C)Oc4ccc(C)cc43)CC2C)c1 (stereo not given)	?	16µM*	-9%	-26	-15%	35%
CC1(C(=O)NS(=O)(=O)c2ccccc2Cl)CCN1C(=O)CCc1cccs1 (stereo not given)	0%	-5%	.	8	.	.
CCCCn1c(-c2cccc(Br)c2)nc2cc3[nH]c(=O)c(C(C)C)nc3cc21	26µM*	18µM*	-2%	-52*	?	-14%
Cc1ccc(NCCC(=O)c2cccc([N+](=O)[O-])c2)c(C)c1	10µM*	8.2µM*	?	-16	?	10µM*
NC(=O)c1c(NC(=O)COC(=O)c2ccc(O)c(Cl)c2)sc2c1CCCC2	?	26µM*	.	55	?	.
Cc1ccc(/C=N/Nc2nnc(Cc3ccccc3)c(=O)[nH]2)o1	?	-27%	-3%	-17	0%	?
COc1ccc(C(=O)Nc2ccc(OCC(=O)N3CCOCC3)cc2)c(OC)c1OC	-8%	7%	-8%	10	?	14%
C[C@@]12CCc3occc3[C@H]1CC[C@@]13C[C@@H](CC[C@H]12)[C@@](O)(CO)C3	.	.	1%	.	.	-19%
O=C1CCCC/C1=N\Nc1ccc(OCc2ccccc2)cc1	-26%	0%	4%	-13	?	?
COc1ccc(C2=Nn3c(nnc3-c3ccccc3C)SC2)cc1	.	.	3%	.	.	19%
O=C(NCc1ccc(Cl)cc1)C1CCN(S(=O)(=O)c2ccc3c(c2)CCCN3C(=O)C2CCC2)CC1	21µM*	16µM*	.	.	.	.
CCN(c1cc(C)cc(C)c1)S(=O)(=O)c1nnc(NC(=O)C2CCCCC2)s1	12µM*	21µM*	.	.	.	.
OC(c1ccc(Cl)cc1)c1ncc(-c2ccc(Oc3ccccc3)cc2)[nH]1 (stereo not given)	21µM*	21µM*	.	?	.	.
CCOC(=O)C1(Cc2cccc(OC)c2)CCN(Cc2ccccc2)CC1	?	?	-1%	-26	?	-1%
NC1(C(=O)O)CCc2cc(P(=O)(O)O)ccc21 (stereo not given)	-15%	3%	.	.	.	.
SMILES	DT40 TDP1 no CPT	DT40 TDP1 CPT	Gal4-VP16 FLuc	IL1B secr inh	ELG1 DNA repair	RORgamma inh
O=C(NC1CC(=O)N(c2ccc(F)cc2)C1)c1ccc2c(c1)OCO2 (stereo not given)	-18%	-7%	.	.	.	.
COc1cc2oc3ccccc3c2cc1N(CC(=O)N(C)C)S(=O)(=O)c1ccc(C)cc1	-5%	-8%	-3%	9	-4%	-28%
CCc1c(C)sc2c1CCN(Cc1cccc(F)c1)C2c1ccccc1 (stereo not given)	12µM*	?	.	.	.	.
CC(=O)C1=C(O)C(=O)N(c2cc(C(C)(C)C)on2)C1c1ccc(C(C)C)cc1 (stereo not given)	26µM*	?	7%	8	0%	2%[10 µM]
C[C@H](CO)N1C[C@H](C)[C@@H](CN(C)Cc2ccc(Cl)c(Cl)c2)OCCCC[C@H](C)Oc2ccc(NC(=O)CCC(F)(F)F)cc2C1=O	15µM*	23µM*	.	-18	.	.
O=C(NC1(Cc2ccccc2)CCN(Cc2ccc(-c3ccccc3)cc2)C1=O)c1ccccc1 (stereo not given)	23µM*	21µM*	.	-10	?	.
COc1cc(CNc2ncnc3c2ncn3[C@H]2CN(Cc3cccc(C(F)(F)F)c3)C[C@@H](CO)O2)cc(OC)c1OC	16µM*	18µM*	.	5	.	.
CC1(C(=O)NCc2ccc3c(c2)OCO3)CCN1C(=O)CCc1ccc(Cl)cc1Cl (stereo not given)	15µM*	21µM*	.	-15	.	.
O=C(CSc1nc2ccccc2c(=O)n1-c1ccc(Cl)cc1)N/N=C/C=C/c1ccccc1[N+](=O)[O-]	-21%	1%	11%	-9	?	-3%
CCCCOc1ccc(Cc2cnc(N)nc2N)cc1	?	-24%	-8%	-55*	-15%	18%
O=C(NCC1CC1)c1ccc(-n2ccnc2)c2ccoc12	-2%	-14%	.	6	.	.
O=C(NC(=S)Nc1ccc2c(c1)OCCO2)c1ccco1	-7%	-5%	?	-14	?	?

Screening data as filed in PubChem.
